The supplement of paper PMC3414501
Structures can show the parent of a compound that is named as a salt.

Columns and labels:
[1] = system: S. cerevisiae SK1 pCDA2-eGFP (USY613), sporulating; assay: CDA2-GFP sporulation assay sensitivity score (z-score vs DMSO controls); higher = stronger inhibition of sporulation, active = hit call of the paper;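 further: active if sensitivity score above 5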
[2] = system: S. cerevisiae NKY1551 his4x/his4B, sporulating; assay: HIS4 meiotic recombination assay sensitivity score (z-score vs DMSO controls); higher = stronger inhibition of sporulation/recombination, active = hit call of the paper;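 further: active if sensitivity score above 5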
[3] = system: S. cerevisiae AD1-9 (efflux-pump deficient), vegetative growth in YPD; assay: growth sensitivity score (doubling time z-score vs DMSO controls); higher = slower growth, strongly negative scores also mark growth inhibition (complete suppression), active = hit call of the paper
Method in brief: (§1)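 Rich medium in microtiter plates was seeded with Saccharomyces cerevisiae strains BY4741 and AD1-9 at an OD600 of 0.065, and compounds were added as a 1:100 dilution of DMSO stock. A Tecan GENios reader recorded optical density every 15 min for 24 hours, with eight solvent-only wells in each experiment. Average doubling time was the time to reach a set generation point divided by generation number. The growth sensitivity score was the compound mean minus the solvent-only mean, divided by the solvent-only standard deviation.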

[4] = system: S. cerevisiae BY4741 (wild-type), vegetative growth in YPD; assay: as above
Method in brief: as §1

Row | SMILES | CDA2-GFP sporulation assay sensitivity score [1] | HIS4 meiotic recombination assay sensitivity score [2] | growth sensitivity score [3] | growth sensitivity score [4]
1 | COc1ccc(CC2c3cc(OC)c(OC)cc3CC[N+]2(C)CCC(=O)OCCCCCOC(=O)CC[N+]2(C)CCc3cc(OC)c(OC)cc3C2Cc2ccc(OC)c(OC)c2)cc1OC (stereo unspecified) [Atracurium besylate] (stock concentration (mM, diluted 1:100): 10) | 17.9 (active) | 0.87 (inactive) | -2.52 | -0.31 (inactive)
2 | COc1cc(/C=C/c2ccc(O)cc2)cc(OC)c1 [Pterostilbene] (stock concentration (mM, diluted 1:100): 10) | -2.39 (inactive) | -0.31 (inactive) | – | –
3 | CC(C)/N=c1\cc2n(-c3ccc(Cl)cc3)c3ccccc3nc-2cc1Nc1ccc(Cl)cc1 [Clofazimine] (stock concentration (mM, diluted 1:100): 10) | 0.66 (inactive) | -1.5 (inactive) | 108 (active) | 61.3 (active)
4 | C=CCc1ccc(O)c(-c2ccc(O)c(CC=C)c2)c1 [Honokiol] (stock concentration (mM, diluted 1:100): 10.1) | 0.56 (inactive) | -1.68 (inactive) | – | –
5 | CCOC(=O)[C@H](CCc1ccccc1)N[C@H]1CCc2ccccc2N(CC(=O)O)C1=O [Benazepril hydrochloride] (stock concentration (mM, diluted 1:100): 9.2) | -1.49 (inactive) | 0.2 (inactive) | 1.33 (inactive) | 1.72 (inactive)
6 | NNCCc1ccccc1 [Phenelzine sulfate salt] (stock concentration (mM, diluted 1:100): 10) | 1.83 (inactive) | -3.78 (inactive) | -0.66 (inactive) | 0.3 (inactive)
7 | CCS(=O)(=O)CCn1c([N+](=O)[O-])cnc1C [Tinidazole] (stock concentration (mM, diluted 1:100): 10) | 1.26 (inactive) | -1.77 (inactive) | -0.62 (inactive) | -0.09 (inactive)
8 | Cc1c(O)c(=O)ccn1C [Deferiprone] (stock concentration (mM, diluted 1:100): 10) | 2.38 (inactive) | -0.12 (inactive) | -1.63 (inactive) | 0.2 (inactive)
9 | CC(C)OC(=O)CCC/C=C\C[C@@H]1[C@@H](CC[C@@H](O)CCc2ccccc2)[C@H](O)C[C@@H]1O [Latanoprost] (stock concentration (mM, diluted 1:100): 10.3) | 8.85 (active) | 0.65 (inactive) | 125 (active) | 0.43 (inactive)
10 | CCC(C)(C)N=C(NC#N)Nc1cccnc1 [Tocris-1355] (stock concentration (mM, diluted 1:100): 9.9) | 3.65 (inactive) | -1.39 (inactive) | -1.02 (inactive) | 0.46 (inactive)
11 | COc1cccc2c1C(=O)c1c(O)c3c(c(O)c1C2=O)C[C@@](O)(C(=O)CO)C[C@@H]3O[C@H]1C[C@H](N)[C@H](O)[C@H](C)O1 [Doxorubicin hydrochloride] (stock concentration (mM, diluted 1:100): 9.4) | 0.3 (inactive) | -0.73 (inactive) | 83.6 (active) | 51 (active)
12 | C/C=C1\[C@H]2C=C(C)C[C@]1(N)c1ccc(=O)[nH]c1C2 [Huperzine a] (stock concentration (mM, diluted 1:100): 10) | 3.17 (inactive) | -0.7 (inactive) | 1.24 (inactive) | -1.79 (inactive)
13 | Cc1[nH]cnc1CN1CCc2c(c3ccccc3n2C)C1=O [Alosetron hydrochloride] (stock concentration (mM, diluted 1:100): 8.9) | -0.89 (inactive) | -3.51 (inactive) | -0.69 (inactive) | 3.01 (active)
14 | CO[C@H]1O[C@@H]2O[C@@]3(C)CC[C@H]4[C@H](C)CC[C@@H]([C@H]1C)[C@@]24OO3 [Artemether] (stock concentration (mM, diluted 1:100): 10) | 7.92 (inactive) | -0.64 (inactive) | 9.66 (active) | 17.6 (active)
15 | O=C1N[C@H](C(=O)O)CS1 [Procysteine] (stock concentration (mM, diluted 1:100): 10) | 0.97 (inactive) | -0.93 (inactive) | -2.4 | -0.31 (inactive)
